# From publication PMC5540273 (PLoS ONE, 2017)
# How the values were obtained:
# Conditions in all cases: concentration: 1 μM, replicates: in singlicate; n = 1
# DYRK1B = tested on: DYRK1B
# DYRK2 = tested on: DYRK2
# EGFR = tested on: EGFR
# EIF2AK1 = tested on: EIF2AK1
# EPHA1 = tested on: EPHA1
# EPHA2 = tested on: EPHA2
# EPHA3 = tested on: EPHA3
# EPHA4 = tested on: EPHA4
# EPHA5 = tested on: EPHA5
# EPHA6 = tested on: EPHA6
# EPHA7 = tested on: EPHA7
# EPHA8 = tested on: EPHA8
# EPHB1 = tested on: EPHB1
# EPHB2 = tested on: EPHB2
# EPHB3 = tested on: EPHB3
# EPHB4 = tested on: EPHB4
# EPHB6 = tested on: EPHB6
# ERBB2 = tested on: ERBB2
# ERBB3 = tested on: ERBB3
# ERBB4 = tested on: ERBB4
# 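Further: KINOMEscan kinase panel screen.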
Structure (SMILES),%Inh (DYRK1B),%Inh (DYRK2),%Inh (EGFR),%Inh (EIF2AK1),%Inh (EPHA1),%Inh (EPHA2),%Inh (EPHA3),%Inh (EPHA4),%Inh (EPHA5),%Inh (EPHA6),%Inh (EPHA7),%Inh (EPHA8),%Inh (EPHB1),%Inh (EPHB2),%Inh (EPHB3),%Inh (EPHB4),%Inh (EPHB6),%Inh (ERBB2),%Inh (ERBB3),%Inh (ERBB4)
Cc1ccc(-c2ccc3occ(-c4ccc(S(C)=O)cc4)c3c2)nn1 (stereo not drawn),33%,0%,0%,0%,0%,4%,6%,11%,0%,21%,0%,0%,0%,14%,14%,6%,0%,0%,0%,3%
O=C(Nc1n[nH]c2cc(-c3cccs3)ccc12)C1CC1 [SB-731284],0%,34%,4%,7%,0%,0%,13%,0%,0%,0%,0%,0%,0%,0%,0%,0%,55%,12%,0%,0%
CSc1ccc(NC2=C(c3ccc(Cl)cc3)C(=O)NC2=O)cc1 [SB-317658],17%,22%,6%,0%,32%,0%,0%,28%,31%,26%,0%,5%,0%,6%,21%,11%,0%,0%,0%,0%
COc1ccc(NC(=O)c2ccoc2)cc1-c1ccc(C(=O)NCC2CC2)cc1 [GW810437],8%,21%,0%,0%,0%,0%,15%,0%,0%,0%,0%,1%,4%,0%,0%,0%,24%,15%,12%,7%
O=C1NC(=O)C(c2ccccc2Cl)=C1Nc1cccc(Cl)c1 [SB-342409],0%,23%,0%,27%,8%,7%,0%,25%,0%,17%,15%,19%,8%,12%,13%,15%,0%,0%,0%,9%
Cc1ccc(O)cc1Nc1ccnc2ccc(C(C)(C)C)cc12 [GW856805],19%,19%,37%,44%,99%,92.9%,71%,91.3%,99.3%,79%,0%,98.2%,97.4%,92.5%,100%,97.1%,24%,32%,15%,24%
CN(c1ccc(F)c(NC(=O)c2cccc(OC(C)(C)C#N)c2Cl)c1)c1ccc2nc(NC(=O)C3CC3)sc2n1,46%,0%,64%,7%,58%,67%,31%,20%,0%,27%,0%,41%,10%,2%,0%,14%,88%,66%,9%,67%
CC(=O)Nc1cn2nc(Oc3cccc(NC(=O)c4cccc(C(F)(F)F)c4)c3)ccc2n1,0%,0%,58%,0%,75%,99.2%,65%,96%,96.2%,94.3%,7%,99.5%,95.1%,98.6%,5%,90.9%,98.1%,6%,41%,4%
Cc1ccc(NC(=O)c2ccc(Cl)c(Cl)c2)cc1-c1ccc(C(=O)Nc2ccncc2)cc1 [GSK1398460],6%,7%,32%,7%,13%,14%,1%,32%,12%,18%,9%,35%,17%,17%,25%,19%,16%,2%,0%,4%
Cn1cc(-c2ccc3c(c2)CCN3C(=O)Cc2cc(F)cc(F)c2F)c2c(N)ncnc21 [GSK2634140],4%,5%,16%,80%,4%,9%,0%,6%,0%,1%,3%,8%,14%,0%,11%,0%,87%,31%,0%,41%
Cc1ccc(NC(=O)c2cccc(N3CCCCC3)c2)cc1-c1ccc(C(=O)NCC2CC2)cc1 [GSK1917008],0%,18%,35%,8%,18%,33%,4%,37%,3%,34%,24%,41%,30%,0%,27%,31%,21%,0%,0%,2%
Cc1ccccc1CC(=O)N1CCc2cc(-c3cn(C)c4ncnc(N)c34)ccc21 [GSK2603346],4%,4%,22%,90.1%,13%,5%,0%,0%,0%,10%,0%,5%,8%,0%,0%,0%,53%,8%,0%,32%
COC(=O)Nc1nc2ccc(Oc3ccc(NC(=O)Nc4cc(C(F)(F)F)ccc4F)cc3)cc2[nH]1.Cl [GW654607],42%,13%,29%,26%,90.9%,98%,39%,96.8%,66%,97.7%,89%,99.6%,81%,80%,40%,58%,92.4%,6%,0%,6%
Cc1nn2c(=O)cc(N3CCO[C@H](C)C3)nc2n1Cc1cccc(Cl)c1Cl [GSK2373693],11%,12%,28%,1%,1%,21%,0%,0%,0%,0%,0%,2%,3%,66%,0%,5%,3%,0%,0%,0%
CCNC(=O)/C=C/c1n[nH]c2cc(Sc3ccccc3C(=O)NC)ccc12,0%,7%,23%,29%,9%,7%,0%,5%,42%,16%,0%,0%,0%,1%,10%,14%,20%,16%,3%,1%
